# Experimental data as given in paper PMC7862700, “An all-to-all approach to the identification of sequence-specific readers for epigenetic DNA modifications on cytosine”.
# Tests used:
# Assay in all cases: DAPPL (digital affinity profiling via proximity ligation, sequencing); 10 mM Tris-HCl pH 7.5, 50 mM NaCl, 1 mM DTT, 4% glycerol, room temperature, 30 min; GST-TFs on glutathione beads, 16-mer random dsDNA library, 0.1% formaldehyde crosslink after washing; high values mean tight binding
# Settings in all cases: protein: recombinant; tags: N-terminal GST; dsDNA, one strand shown
# FLI1 = molecular target: T1, FLI1 (Homo sapiens, UniProt Q01543 1-452)
# T1 sequence: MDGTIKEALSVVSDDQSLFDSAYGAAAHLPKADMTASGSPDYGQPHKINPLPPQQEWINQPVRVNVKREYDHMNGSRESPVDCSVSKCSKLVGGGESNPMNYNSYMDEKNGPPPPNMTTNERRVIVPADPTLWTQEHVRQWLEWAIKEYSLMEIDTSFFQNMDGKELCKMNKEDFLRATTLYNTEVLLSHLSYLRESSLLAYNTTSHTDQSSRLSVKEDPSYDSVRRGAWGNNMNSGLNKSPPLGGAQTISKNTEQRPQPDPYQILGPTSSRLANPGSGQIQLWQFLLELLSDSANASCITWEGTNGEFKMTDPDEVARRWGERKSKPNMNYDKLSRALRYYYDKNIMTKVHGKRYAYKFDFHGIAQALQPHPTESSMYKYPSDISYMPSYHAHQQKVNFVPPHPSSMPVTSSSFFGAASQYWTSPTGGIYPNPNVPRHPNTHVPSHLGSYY
# Method in brief: (§1)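 Binding signal is defined as a hexamer's read frequency for one factor over its frequency for the tag-only sample. To obtain reads, GST-fused human transcription factors were expressed in yeast, captured on glutathione beads, barcoded with DNA and pooled with that sample. Pools met 200 nmole of a 16-mer random double-stranded DNA library in Tris/NaCl/DTT/glycerol buffer for 30 min at room temperature before washing, 0.1% formaldehyde crosslinking, proximity ligation (BsaI/T4 ligase, 1 h, 37 °C), PCR and Illumina NextSeq500 sequencing.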
# ELK1 = molecular target: T2, ELK1 (Homo sapiens, UniProt P19419 1-428)
# T2 sequence: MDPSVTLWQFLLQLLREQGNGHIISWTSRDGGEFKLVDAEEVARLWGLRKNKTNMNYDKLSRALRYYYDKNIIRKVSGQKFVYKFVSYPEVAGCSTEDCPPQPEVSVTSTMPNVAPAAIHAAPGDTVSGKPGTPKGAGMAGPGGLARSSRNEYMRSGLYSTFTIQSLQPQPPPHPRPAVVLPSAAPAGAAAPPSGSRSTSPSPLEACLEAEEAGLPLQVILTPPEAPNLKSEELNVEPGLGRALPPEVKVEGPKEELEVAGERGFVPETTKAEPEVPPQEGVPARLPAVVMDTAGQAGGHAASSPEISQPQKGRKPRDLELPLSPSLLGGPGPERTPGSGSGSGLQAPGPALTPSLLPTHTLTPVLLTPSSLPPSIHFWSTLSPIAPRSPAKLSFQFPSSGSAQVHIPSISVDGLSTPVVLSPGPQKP
# Method in brief: as §1
# GABPA = molecular target: T3, GABPA (Homo sapiens, UniProt Q06546 1-454)
# T3 sequence: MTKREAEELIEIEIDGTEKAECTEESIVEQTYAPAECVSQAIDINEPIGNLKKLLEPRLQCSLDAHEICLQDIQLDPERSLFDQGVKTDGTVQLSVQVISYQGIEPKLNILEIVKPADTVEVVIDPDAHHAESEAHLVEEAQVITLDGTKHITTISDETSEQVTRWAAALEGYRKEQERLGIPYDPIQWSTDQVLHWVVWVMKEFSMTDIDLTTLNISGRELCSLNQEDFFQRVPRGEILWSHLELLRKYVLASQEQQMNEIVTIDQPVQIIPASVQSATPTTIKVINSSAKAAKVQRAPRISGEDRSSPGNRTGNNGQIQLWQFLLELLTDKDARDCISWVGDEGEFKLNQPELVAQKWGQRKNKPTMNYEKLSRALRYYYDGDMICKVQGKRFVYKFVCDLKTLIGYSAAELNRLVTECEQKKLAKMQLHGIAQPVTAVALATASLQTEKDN
# Method in brief: as §1
# ERG = molecular target: T4, ERG (Homo sapiens, UniProt P11308 1-479)
# T4 sequence: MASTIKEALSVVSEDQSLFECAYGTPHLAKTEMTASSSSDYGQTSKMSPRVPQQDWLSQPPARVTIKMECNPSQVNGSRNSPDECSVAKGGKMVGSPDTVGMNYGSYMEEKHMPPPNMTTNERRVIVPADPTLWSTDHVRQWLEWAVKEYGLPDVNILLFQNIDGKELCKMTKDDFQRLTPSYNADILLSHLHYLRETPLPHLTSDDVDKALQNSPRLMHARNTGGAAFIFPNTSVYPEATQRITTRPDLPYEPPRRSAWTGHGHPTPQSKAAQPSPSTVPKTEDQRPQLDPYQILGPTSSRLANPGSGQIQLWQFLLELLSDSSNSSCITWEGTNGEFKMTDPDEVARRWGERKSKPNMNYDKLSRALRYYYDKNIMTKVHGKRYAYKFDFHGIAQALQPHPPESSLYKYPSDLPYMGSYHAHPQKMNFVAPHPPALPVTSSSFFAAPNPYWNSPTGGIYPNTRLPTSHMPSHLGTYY
# Method in brief: as §1
# ELF1 = ELF1 (Homo sapiens, UniProt P32519 1-619)
# Method in brief: as §1
# EHF = molecular target: T5, EHF (Homo sapiens, UniProt Q9NZC4 1-300)
# T5 sequence: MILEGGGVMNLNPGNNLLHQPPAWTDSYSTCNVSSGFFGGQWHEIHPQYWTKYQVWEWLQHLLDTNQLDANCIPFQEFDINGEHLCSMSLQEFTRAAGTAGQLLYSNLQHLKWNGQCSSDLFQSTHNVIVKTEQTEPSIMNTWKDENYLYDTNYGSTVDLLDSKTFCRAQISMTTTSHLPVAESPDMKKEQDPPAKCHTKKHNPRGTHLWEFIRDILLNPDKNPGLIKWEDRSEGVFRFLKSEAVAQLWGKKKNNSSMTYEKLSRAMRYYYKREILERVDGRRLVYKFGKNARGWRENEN
# Method in brief: as §1
# SPI1 = SPI1 (Homo sapiens, UniProt P17947 1-270)
# Method in brief: as §1
# SPIB = SPIB (Homo sapiens, UniProt Q01892 1-262)
# Method in brief: as §1
# ELK3 = molecular target: T6, ELK3 (Homo sapiens, UniProt P41970 1-407)
# T6 sequence: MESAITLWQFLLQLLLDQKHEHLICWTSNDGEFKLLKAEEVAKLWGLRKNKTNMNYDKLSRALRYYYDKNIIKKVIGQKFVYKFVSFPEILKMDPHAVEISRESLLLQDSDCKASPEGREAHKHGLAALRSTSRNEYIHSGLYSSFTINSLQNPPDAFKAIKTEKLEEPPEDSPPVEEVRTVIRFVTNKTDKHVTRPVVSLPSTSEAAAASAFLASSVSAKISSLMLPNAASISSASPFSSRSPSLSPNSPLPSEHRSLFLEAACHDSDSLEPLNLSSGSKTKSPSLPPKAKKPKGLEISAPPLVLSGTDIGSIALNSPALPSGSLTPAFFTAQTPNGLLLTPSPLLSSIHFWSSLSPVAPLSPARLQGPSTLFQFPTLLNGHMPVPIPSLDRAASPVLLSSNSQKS
# Method in brief: as §1
# FEV = molecular target: T7, FEV (Homo sapiens, UniProt Q99581 1-238)
# T7 sequence: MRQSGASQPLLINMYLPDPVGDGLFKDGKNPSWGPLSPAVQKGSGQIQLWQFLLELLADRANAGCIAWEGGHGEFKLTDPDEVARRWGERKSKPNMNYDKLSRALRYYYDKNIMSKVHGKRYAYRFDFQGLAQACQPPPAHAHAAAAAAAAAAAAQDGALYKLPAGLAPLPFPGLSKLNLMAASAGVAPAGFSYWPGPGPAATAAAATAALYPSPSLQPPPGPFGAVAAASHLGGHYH
# Method in brief: as §1
# ETV5 = ETV5 (Homo sapiens, UniProt P41161 1-510)
# Method in brief: as §1
# SPIC = molecular target: T8, SPIC (Homo sapiens, UniProt Q8N5J4 1-248)
# T8 sequence: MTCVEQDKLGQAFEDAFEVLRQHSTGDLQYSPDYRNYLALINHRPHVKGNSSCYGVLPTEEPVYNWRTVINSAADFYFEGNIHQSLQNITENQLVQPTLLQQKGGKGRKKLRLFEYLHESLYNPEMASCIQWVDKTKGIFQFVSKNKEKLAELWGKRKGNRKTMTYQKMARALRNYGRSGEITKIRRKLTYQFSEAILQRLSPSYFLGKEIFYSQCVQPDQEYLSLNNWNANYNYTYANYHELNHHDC
# Method in brief: as §1
# ELF4 = ELF4 (Homo sapiens, UniProt Q99607 1-663)
# Method in brief: as §1
# ELK4 = molecular target: T9, ELK4 (Homo sapiens, UniProt P28324-2 1-405)
# T9 sequence: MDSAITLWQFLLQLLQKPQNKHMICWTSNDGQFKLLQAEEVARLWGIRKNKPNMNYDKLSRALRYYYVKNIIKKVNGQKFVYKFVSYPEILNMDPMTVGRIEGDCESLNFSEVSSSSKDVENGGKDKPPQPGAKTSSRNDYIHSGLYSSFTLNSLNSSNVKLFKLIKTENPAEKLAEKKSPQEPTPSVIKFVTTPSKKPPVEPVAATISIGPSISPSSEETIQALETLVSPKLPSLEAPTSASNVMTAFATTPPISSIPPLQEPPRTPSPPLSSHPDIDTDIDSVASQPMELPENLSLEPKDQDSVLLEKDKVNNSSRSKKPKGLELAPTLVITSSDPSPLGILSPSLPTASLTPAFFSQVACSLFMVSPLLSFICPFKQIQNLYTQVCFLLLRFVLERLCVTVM
# Method in brief: as §1
# ETV2 = molecular target: T10, ETV2 (Homo sapiens, UniProt O00321 1-342)
# T10 sequence: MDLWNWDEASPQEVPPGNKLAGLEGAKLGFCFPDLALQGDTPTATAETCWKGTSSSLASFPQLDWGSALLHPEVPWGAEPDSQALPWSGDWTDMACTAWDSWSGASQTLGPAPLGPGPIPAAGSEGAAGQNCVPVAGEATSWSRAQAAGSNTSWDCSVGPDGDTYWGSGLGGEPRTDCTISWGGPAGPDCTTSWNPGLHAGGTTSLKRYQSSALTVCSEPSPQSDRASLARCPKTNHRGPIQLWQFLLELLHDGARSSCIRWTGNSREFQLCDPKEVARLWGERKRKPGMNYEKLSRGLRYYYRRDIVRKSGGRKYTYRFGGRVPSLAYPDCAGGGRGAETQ
# Method in brief: as §1
# ELF3 = molecular target: T11, ELF3 (Homo sapiens, UniProt P78545 1-371)
# T11 sequence: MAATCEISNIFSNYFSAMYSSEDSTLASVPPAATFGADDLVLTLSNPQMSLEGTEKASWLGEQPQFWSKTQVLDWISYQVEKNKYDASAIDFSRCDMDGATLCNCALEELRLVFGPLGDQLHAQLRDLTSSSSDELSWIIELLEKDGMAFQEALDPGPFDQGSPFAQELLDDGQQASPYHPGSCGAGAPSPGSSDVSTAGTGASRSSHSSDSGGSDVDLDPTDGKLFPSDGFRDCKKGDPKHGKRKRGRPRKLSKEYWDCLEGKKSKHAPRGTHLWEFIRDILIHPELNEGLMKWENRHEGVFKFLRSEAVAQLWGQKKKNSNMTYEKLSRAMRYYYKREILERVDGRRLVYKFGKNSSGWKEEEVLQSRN
# Method in brief: as §1
# ETV1 = ETV1 (Homo sapiens, UniProt P50549 1-477)
# Method in brief: as §1
# Sequence of ELF4 (Q99607 whole entry): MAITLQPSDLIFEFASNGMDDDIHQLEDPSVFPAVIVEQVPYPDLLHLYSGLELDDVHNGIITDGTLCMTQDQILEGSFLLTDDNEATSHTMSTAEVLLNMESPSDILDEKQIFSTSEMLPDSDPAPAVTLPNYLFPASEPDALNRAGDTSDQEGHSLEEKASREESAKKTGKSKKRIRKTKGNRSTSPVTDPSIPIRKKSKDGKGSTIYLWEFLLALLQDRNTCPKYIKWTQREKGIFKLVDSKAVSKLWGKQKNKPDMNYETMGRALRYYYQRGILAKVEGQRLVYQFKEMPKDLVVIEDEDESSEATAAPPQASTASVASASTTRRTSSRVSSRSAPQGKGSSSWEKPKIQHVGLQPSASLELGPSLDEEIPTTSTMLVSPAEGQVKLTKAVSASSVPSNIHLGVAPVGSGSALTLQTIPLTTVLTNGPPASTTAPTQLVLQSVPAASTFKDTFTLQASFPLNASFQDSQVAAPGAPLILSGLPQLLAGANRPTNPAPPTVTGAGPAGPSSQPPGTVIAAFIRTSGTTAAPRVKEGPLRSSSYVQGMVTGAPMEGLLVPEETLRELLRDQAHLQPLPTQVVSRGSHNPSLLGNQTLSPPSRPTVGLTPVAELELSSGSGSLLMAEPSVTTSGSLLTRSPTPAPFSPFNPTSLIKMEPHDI
# Sequence of SPIB (Q01892 whole entry): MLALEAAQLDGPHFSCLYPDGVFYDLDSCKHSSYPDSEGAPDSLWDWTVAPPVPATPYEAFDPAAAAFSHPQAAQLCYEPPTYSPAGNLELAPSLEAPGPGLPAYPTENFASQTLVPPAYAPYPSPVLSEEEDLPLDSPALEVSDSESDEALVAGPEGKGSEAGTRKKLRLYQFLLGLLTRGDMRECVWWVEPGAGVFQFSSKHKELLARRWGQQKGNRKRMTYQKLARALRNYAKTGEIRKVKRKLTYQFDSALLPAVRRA
# Sequence of ETV1 (P50549 whole entry): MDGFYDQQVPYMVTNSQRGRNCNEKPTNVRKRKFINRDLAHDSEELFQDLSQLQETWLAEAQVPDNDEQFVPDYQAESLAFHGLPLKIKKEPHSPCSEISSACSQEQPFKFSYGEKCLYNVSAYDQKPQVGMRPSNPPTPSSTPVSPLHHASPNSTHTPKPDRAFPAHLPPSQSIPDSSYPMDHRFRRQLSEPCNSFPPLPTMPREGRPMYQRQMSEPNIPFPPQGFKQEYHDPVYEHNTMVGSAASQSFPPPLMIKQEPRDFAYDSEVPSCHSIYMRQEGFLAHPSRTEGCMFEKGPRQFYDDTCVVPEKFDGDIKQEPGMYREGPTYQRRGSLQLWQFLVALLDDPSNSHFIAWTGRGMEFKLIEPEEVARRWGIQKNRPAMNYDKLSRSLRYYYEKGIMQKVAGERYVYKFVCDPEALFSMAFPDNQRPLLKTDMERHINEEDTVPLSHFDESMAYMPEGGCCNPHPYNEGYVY
# Sequence of ETV5 (P41161 whole entry): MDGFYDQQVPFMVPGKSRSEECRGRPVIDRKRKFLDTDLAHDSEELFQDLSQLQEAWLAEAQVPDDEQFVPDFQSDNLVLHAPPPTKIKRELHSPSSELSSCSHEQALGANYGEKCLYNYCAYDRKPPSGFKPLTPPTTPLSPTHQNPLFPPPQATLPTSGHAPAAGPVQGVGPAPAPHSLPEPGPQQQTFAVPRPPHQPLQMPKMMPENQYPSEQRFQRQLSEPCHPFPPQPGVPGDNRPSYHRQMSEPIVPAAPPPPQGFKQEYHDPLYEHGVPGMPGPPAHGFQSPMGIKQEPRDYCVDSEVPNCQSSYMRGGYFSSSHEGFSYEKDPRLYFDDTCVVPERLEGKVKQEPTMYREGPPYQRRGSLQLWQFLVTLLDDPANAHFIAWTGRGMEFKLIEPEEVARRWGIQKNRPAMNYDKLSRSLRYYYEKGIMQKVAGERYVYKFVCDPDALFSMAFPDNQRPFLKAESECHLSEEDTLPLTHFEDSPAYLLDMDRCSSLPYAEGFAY
# Sequence of ELF1 (P32519 whole entry): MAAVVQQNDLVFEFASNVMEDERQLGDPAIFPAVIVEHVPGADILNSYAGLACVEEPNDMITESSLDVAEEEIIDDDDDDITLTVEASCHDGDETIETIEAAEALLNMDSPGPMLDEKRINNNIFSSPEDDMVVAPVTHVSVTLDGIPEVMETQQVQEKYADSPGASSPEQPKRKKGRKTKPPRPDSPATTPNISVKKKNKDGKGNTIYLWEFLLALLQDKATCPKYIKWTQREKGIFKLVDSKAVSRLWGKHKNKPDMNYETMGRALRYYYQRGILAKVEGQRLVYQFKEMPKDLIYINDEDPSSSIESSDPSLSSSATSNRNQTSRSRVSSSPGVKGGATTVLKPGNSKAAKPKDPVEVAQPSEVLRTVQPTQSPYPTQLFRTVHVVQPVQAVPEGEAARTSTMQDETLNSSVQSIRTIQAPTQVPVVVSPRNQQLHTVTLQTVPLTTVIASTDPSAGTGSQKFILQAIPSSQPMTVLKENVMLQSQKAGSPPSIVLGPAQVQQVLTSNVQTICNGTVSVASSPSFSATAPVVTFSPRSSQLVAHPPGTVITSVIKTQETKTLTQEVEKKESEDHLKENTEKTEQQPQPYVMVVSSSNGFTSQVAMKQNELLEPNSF
sequence,measurement,setting,value
GCTACC,binding signal,FLI1,"1.18 fold enrichment (6-mer frequency, TF over GST control)"
same,binding signal,ELK1,"1.27 fold enrichment (6-mer frequency, TF over GST control)"
same,binding signal,GABPA,"1.25 fold enrichment (6-mer frequency, TF over GST control)"
same,binding signal,ERG,"1.26 fold enrichment (6-mer frequency, TF over GST control)"
same,binding signal,ELF1,"1.29 fold enrichment (6-mer frequency, TF over GST control)"
same,binding signal,EHF,"1.09 fold enrichment (6-mer frequency, TF over GST control)"
same,binding signal,SPI1,"1.11 fold enrichment (6-mer frequency, TF over GST control)"
same,binding signal,SPIB,"1.28 fold enrichment (6-mer frequency, TF over GST control)"
same,binding signal,ELK3,"1.39 fold enrichment (6-mer frequency, TF over GST control)"
same,binding signal,FEV,"1.18 fold enrichment (6-mer frequency, TF over GST control)"
same,binding signal,ETV5,"1.17 fold enrichment (6-mer frequency, TF over GST control)"
same,binding signal,SPIC,"1.23 fold enrichment (6-mer frequency, TF over GST control)"
same,binding signal,ELF4,"1.24 fold enrichment (6-mer frequency, TF over GST control)"
same,binding signal,ELK4,"1.04 fold enrichment (6-mer frequency, TF over GST control)"
same,binding signal,ETV2,"1.08 fold enrichment (6-mer frequency, TF over GST control)"
same,binding signal,ELF3,"1.1 fold enrichment (6-mer frequency, TF over GST control)"
same,binding signal,ETV1,"1.26 fold enrichment (6-mer frequency, TF over GST control)"
